Compound activity: PubChem, National Center for Advancing Translational Sciences (NCATS)
DT40 TDP1 CPT: growth inhibition of DT40 Tdp1-/-;hTDP1 cells with camptothecin (screen for TDP1 inhibitors) | Potency, µM (doses to about 46.2 µM), actives largely listed as inhibitors | AID 686979 | chicken DT40 Tdp1-/-;hTDP1 cells + 20 nM CPT, ATP luminescence, 48 h | 420,000 tested, 12% active; also: nearly all actives have a fitted effect of over 55% in size
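Chicken DT40 Tdp1-/- cells stably complemented with human TDP1 were seeded at 400 cells/well in medium containing 20 nM camptothecin, exposed to pin-transferred compounds, and grown at 37 °C for at least 48 hr. Viability was read as ATP luminescence.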
HT1080-NT tox: kills 2HG-producing HT-1080-NT fibrosarcoma cells | HT-1080-NT fibrosarcoma viability, CellTiter-Glo ATP luminescence, 48 h | Potency, µM (series often up to 46.1 µM), usual class: cytotoxic | 360,000 tested, 1.6% active | AID 686970;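 also: NT is the 2HG producing partner of a matched IDH1 knockdown line; nearly all actives have a fitted effect of over 55% in size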
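HT-1080-NT fibrosarcoma cells (2HG-overproducing), 750 cells/well in RPMI with 5% FBS, dosed after 2 h and incubated 48 h at 37C. CellTiter-Glo luminescence normalized to DMSO and no-cell wells; concentration-response curves fitted and classed.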
IL-1B inflam inh: inhibitors of inflammasome signaling (IL-1 beta secretion) | THP-1 LPS/ATP IL-1B secretion, AlphaLISA, 16 h; hits give low values | activity change, % at 57.5 µM | 360,000 tested, 4.7% active; in the data active = activity change below about -50%; inconclusive = mostly about -30% to -49%
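Secreted IL-1B measured by AlphaLISA bead assay after 16 h compound exposure of THP-1 cells; compounds (final up to 57.5 uM) added 1 h before LPS (250 ng/mL) and ATP (1.25 mM) stimulation; lower signal means less secretion.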
DT40 TDP1 no CPT: qHTS for Inhibitors of human tyrosyl-DNA phosphodiesterase 1 (TDP1): qHTS in cells in absence of CPT. 420,000 tested, 15% active. AID 686978, 2013. DT40 Tdp1-/- hTDP1 cells, no CPT, ATP luminescence, 48 h. Potency, µM (titrated, usually from 46.2 µM), hits mostly inhibitors; also: nearly all actives have a fitted effect of over 55% in size
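Growth of hTDP1-complemented DT40 Tdp1-knockout cells is measured by ATP luminescence after at least 48 hr compound exposure at 37 °C, with DMSO substituting for the 20 nM CPT used in the parallel screen.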
HT1080 IDH1KD tx: HT-1080 IDH1 knockdown cell toxicity (counter line). HT-1080 IDH1 knockdown viability, ATP luminescence, 48 h. Potency, µM (titrated, usually from 46.1 µM), usual class: cytotoxic. 360,000 tested, 2% active. AID 686971
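% activity derives from luminescence (CellTiter-Glo), normalised to DMSO and no-cell wells. HT-1080-IDH1KD cells, 750/well, had 48 h compound exposure at 37 °C.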
Each line names hits and unclear results; the compound was inactive in the other large screens. Hits are enriched below; roughly 19% of the tested compounds scored in any of these assays. Unless noted, calls follow the shape of the dose curve; as a rule, active = well fitted curve in the direction sought with a large enough effect; inconclusive = small, poorly fitted or top-dose-only effect, or another doubt; inactive = no such curve, though single readings can be large; an effect the other way counts as inactive or inconclusive.

CC(=O)c1cc2ccc(O)cc2oc1=O	none
COc1ccc(Nc2nc(N3CCOCC3)nc(N3CCOCC3)n2)cc1Cl	DT40 TDP1 CPT inconclusive, IL-1B inflam inh -58, DT40 TDP1 no CPT 21µM
CCN(CC)C(=O)C1CCCN(c2ccc([N+](=O)[O-])cc2/C=N/NC(=O)c2cccc(O)c2)C1 (stereo unspecified)	DT40 TDP1 CPT inconclusive, IL-1B inflam inh -61, DT40 TDP1 no CPT inconclusive
CCOC(=O)C1CCCCN1C(=O)CCc1c(C)nc2cc(-c3ccccc3)nn2c1C (stereo unspecified)	DT40 TDP1 CPT 3.7µM, DT40 TDP1 no CPT 4.1µM
CN1/C(=C/C(=O)C2CC2)C(C)(C)c2ccccc21	DT40 TDP1 CPT inconclusive, DT40 TDP1 no CPT 23µM
CCOC(=O)c1oc2ccccc2c1NC(=O)c1cccc(OC)c1OC	DT40 TDP1 CPT 16µM, HT1080-NT tox inconclusive, DT40 TDP1 no CPT 18µM, HT1080 IDH1KD tx inconclusive
C=CCOC(=O)c1sc(NC(=O)c2ccc(OC)cc2)nc1C	HT1080-NT tox inconclusive, HT1080 IDH1KD tx 1.8µM
COc1cc2c(cc1OC)CN(c1ccc([N+](=O)[O-])cc1C#N)CC2	DT40 TDP1 CPT 21µM, IL-1B inflam inh inconclusive, DT40 TDP1 no CPT 13µM
Cc1cc(S(=O)(=O)N2c3ccc(F)cc3CCC2C)ccc1-n1cnnn1 (stereo unspecified)	DT40 TDP1 no CPT inconclusive
COc1cc(NC(=O)CC2C(=O)N(c3cccc(C)c3)C(=O)N2Cc2ccc(F)cc2)cc(OC)c1 (stereo unspecified)	DT40 TDP1 CPT inconclusive, DT40 TDP1 no CPT 21µM (no result: HT1080-NT tox, IL-1B inflam inh, HT1080 IDH1KD tx)
CCOC(=O)[C@]12CCCC=C1N(Cc1ccco1)C(=O)[C@H](CC(=O)NCC13CC4CC(CC(C4)C1)C3)C2	DT40 TDP1 CPT 26µM, HT1080-NT tox inconclusive, IL-1B inflam inh -55, DT40 TDP1 no CPT inconclusive, HT1080 IDH1KD tx inconclusive
O=C(CN1CCCC1c1ccc2c(c1)OCCO2)NC(=O)Nc1ccccc1 (stereo unspecified)	DT40 TDP1 CPT inconclusive, DT40 TDP1 no CPT inconclusive
COc1ccc2c(c1)c(C)cc[n+]2Cc1ccccc1	DT40 TDP1 CPT 2.6µM, HT1080-NT tox 15µM, DT40 TDP1 no CPT 1.6µM, HT1080 IDH1KD tx 23µM
OC[C@H]1NC[C@@H](O)[C@@H](O)[C@H]1O	none (no result: HT1080-NT tox, IL-1B inflam inh, HT1080 IDH1KD tx)
CC(=O)C1=C(c2cccc([N+](=O)[O-])c2)N(C(C)=O)n2c(C)nnc2S1	DT40 TDP1 CPT 4.6µM, HT1080-NT tox inconclusive, IL-1B inflam inh -98, DT40 TDP1 no CPT 1.8µM, HT1080 IDH1KD tx inconclusive
COc1cccc(CNc2nc(Cl)nc3nc[nH]c23)c1	DT40 TDP1 CPT 16µM, DT40 TDP1 no CPT 7.9µM (no result: HT1080-NT tox, IL-1B inflam inh, HT1080 IDH1KD tx)
CC1(c2ccc(Cl)cc2)NC(=O)N(CC(=O)Nc2ccc(F)cc2)C1=O (stereo unspecified)	none
Cc1ccc(OCC(=O)c2c(N)n(C)c(=O)n(C)c2=O)c([N+](=O)[O-])n1	none
COc1ccc(OC)c(NC(=O)Nc2nc(CN)cs2)c1	DT40 TDP1 CPT inconclusive, DT40 TDP1 no CPT inconclusive
COC(=O)[C@@]12C[C@@H](CC(=O)NCc3ccccc3)C(=O)N(Cc3ccc4c(c3)OCO4)C1=CCC(C)(C)C2	DT40 TDP1 CPT 16µM, HT1080-NT tox inconclusive, IL-1B inflam inh inconclusive, DT40 TDP1 no CPT 16µM, HT1080 IDH1KD tx inconclusive
O=C(Cc1n[nH]c(=O)c2ccccc12)NCc1ccccc1	DT40 TDP1 CPT inconclusive
CCOC(=O)/C(C#N)=C/c1c(N2CCCCCC2)nc2ccccn2c1=O	DT40 TDP1 CPT inconclusive, DT40 TDP1 no CPT 21µM
O=C(C1CCC(Cn2c(=S)[nH]c3ccccc3c2=O)CC1)N1CCN(c2ccccc2)CC1 (stereo unspecified)	DT40 TDP1 CPT inconclusive, DT40 TDP1 no CPT inconclusive
COc1ccc(Br)cc1C1=CC(=O)C[C@H](c2ccc(F)cc2)C1	DT40 TDP1 CPT inconclusive, DT40 TDP1 no CPT inconclusive
COC(=O)c1c(NC(=S)NN2CCN(C)CC2)sc2c1CCC(C)C2 (stereo unspecified)	DT40 TDP1 CPT inconclusive, HT1080-NT tox 18µM, IL-1B inflam inh -69, DT40 TDP1 no CPT inconclusive, HT1080 IDH1KD tx 16µM
COc1ccc(C(C(=O)NC(C)(C)C)N(C(=O)CCC(=O)Nc2cc(C)on2)c2cccc(F)c2)cc1 (stereo unspecified)	DT40 TDP1 no CPT inconclusive
COC(=O)[C@]1(C)N[C@H](CN(C)S(=O)(=O)c2ccc(C)cc2)[C@@H]2C(=O)N(C)C(=O)[C@@H]21	none
CCOC(=O)CN1N=C(c2ccc(Cl)cc2)CCC1=O	none
O=C(NCCOc1ccccc1F)c1cccc(S(=O)(=O)N2CCN(c3ccccc3)CC2)c1	DT40 TDP1 CPT inconclusive, DT40 TDP1 no CPT 26µM
